Cav3 T inh = human Cav3.2 channel inhibition, primary screen; O95180; Cav3.2-expressing cells, Fluo-4 calcium fluorescence FDSS; hits give low values; B-score at 10 µM; 100,000 tested, 4% active;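 active means single-dose well whose peak fluorescence ratio is a statistical outlier from its plate by either plate-standardised score or position-corrected B-score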
M1 antag = M1 muscarinic receptor (rat) antagonism; 64,000 tested, 3.4% active; CHO-M1 cells, Fluo-4 calcium, ACh EC80 antagonist mode; hits give low values; P08482; B-score at 10 µM;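 active means calcium fluorescence response, raw or row-and-column corrected B-score, differing from the plate sample mean either way at a set confidence level, mostly lower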
Target sequence (P08482 whole entry, looked up): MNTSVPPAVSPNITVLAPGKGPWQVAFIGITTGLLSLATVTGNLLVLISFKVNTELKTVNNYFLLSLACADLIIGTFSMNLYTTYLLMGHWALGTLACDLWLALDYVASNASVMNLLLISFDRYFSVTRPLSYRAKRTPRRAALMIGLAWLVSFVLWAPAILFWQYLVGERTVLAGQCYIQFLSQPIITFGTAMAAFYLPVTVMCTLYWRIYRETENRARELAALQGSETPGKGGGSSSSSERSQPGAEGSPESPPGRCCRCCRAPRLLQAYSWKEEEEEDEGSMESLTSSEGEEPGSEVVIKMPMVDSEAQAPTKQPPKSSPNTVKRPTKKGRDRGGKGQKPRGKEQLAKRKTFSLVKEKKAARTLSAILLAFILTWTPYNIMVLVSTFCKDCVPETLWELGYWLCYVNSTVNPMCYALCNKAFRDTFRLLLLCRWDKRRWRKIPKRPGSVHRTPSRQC
PLAP activator = human PLAP activation; purified PLAP enzyme, luminescent substrate read-out; hits give high values; P05187; activation fold at 20 µM; 96,000 tested, 1.2% active; in the data active means activation fold above about 2
M1 agonist = agonists of M1 muscarinic receptor | CHO-M1 cells, Fluo-4 calcium fluorescence, agonist mode; hits give high values | B-score at 10 µM | 64,000 tested, 3% active | AID 626;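 active means fluorescence rise, raw or as B-score row- and column-corrected plate score, outside the 99.7% band of its plate's samples, either direction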
Her2 expr inh = inhibitors of human Her2 kinase expression. SKBR-3 HER2 protein level, AlphaScreen, 18-24 h; hits give low values. HER2 level % of control, % at 10 µM. 65,000 tested, 0.69% active;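 active means HER2 level under 5% of the carrier-only control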;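 further: 100% = DMSO carrier and 0% = 500 nM PU-H71 HSP90 inhibitor; lower value means stronger loss of Her2 protein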
An asterisk follows results filed as active. Only some compounds are listed: those with a hit (about 7.9% of all), similar ones and a draw of the others.

What do the screens show for `CCN1CCN(S(=O)(=O)c2ccc3ccccc3c2)CC1`?
Cav3 T inh: 0.098; PLAP activator: 1

What do the screens show for `C/C(=N\NC(=O)C1CCCN(S(=O)(=O)c2ccccc2)C1)c1cccnc1` (stereo not given)?
Cav3 T inh: 1.76; PLAP activator: 0.9

How did C=CCNC(=S)NNC(=O)c1ccccc1 do in these assays?
Cav3 T inh: 0.801; PLAP activator: 1.7

Results for Cc1cc(Cl)c(S(=O)(=O)NC(C(=O)O)C(C)C)cc1OCC(=O)NC1CCCCC1 (stereo not given) ?
Cav3 T inh: 0.653; PLAP activator: 2*

What do the screens show for `CCCn1c(SCC(=O)NCc2ccccc2)nnc1-c1ccncc1`?
Cav3 T inh: -0.164; PLAP activator: 1

How did Cn1c(CCNC(=O)c2ccco2)nc2cc(NC(=O)NC3CCCCC3)ccc21 do in these assays?
Cav3 T inh: 0.199; M1 antag: 0.429; PLAP activator: 1.5; M1 agonist: 0.0182; Her2 expr inh: 59.6

How did CC(C)NC(=O)CSc1nc2ccccc2n1-c1ccccc1 do in these assays?
Cav3 T inh: -1.09; M1 antag: 0.945*; M1 agonist: 0.255; Her2 expr inh: 112.8

Results for Cc1ccccc1Cn1ccc(NC(=O)CCSc2nc(-c3ccco3)cc(C(F)(F)F)n2)n1 ?
M1 antag: 0.0503; PLAP activator: 0.9; M1 agonist: 0.83; Her2 expr inh: 55.9

Results for CCC(Sc1nc2cc3c(cc2c(=O)n1Cc1ccco1)OCO3)C(=O)Nc1cccc(OC)c1 (stereo not given) ?
Cav3 T inh: -1.42; M1 antag: 0.582; PLAP activator: 1; M1 agonist: 0.139; Her2 expr inh: -16.9*

What do the screens show for `Cc1cccc(N2CCN(C(=O)CCc3nc4ccccc4[nH]3)CC2C)c1` (stereo not given)?
Cav3 T inh: -0.476; PLAP activator: 2.2*

How did CCCn1c(SCC(=O)N2c3ccc(F)cc3CCC2C)nnc1-c1ccccn1 (stereo not given) do in these assays?
Cav3 T inh: -1.22

How did COc1ccc(S(=O)(=O)N(CC(=O)N/N=C/c2cccs2)c2cc(C)cc(C)c2)cc1OC do in these assays?
Cav3 T inh: -0.915; PLAP activator: 1.4

What do the screens show for `O=C(CN(C(=O)CSc1nnc(COc2ccccc2)o1)c1ccc(F)cc1)NC1CCCC1`?
Cav3 T inh: -0.425; M1 antag: 0.462; PLAP activator: 1.1; M1 agonist: -0.953; Her2 expr inh: 96.3

What do the screens show for `Cc1ccc(S(=O)(=O)N2CCCC(C(=O)NCc3ccccn3)C2)cc1` (stereo not given)?
M1 antag: 0.306; PLAP activator: 1.4; M1 agonist: 1.14; Her2 expr inh: 91.5

How did O=S(=O)(c1ccc2c(c1)C(=NO)c1cc(S(=O)(=O)N3CCCCC3)ccc1-2)N1CCCCC1 do in these assays?
Cav3 T inh: -6.43*; M1 antag: -0.48; PLAP activator: 1; M1 agonist: -1.32; Her2 expr inh: -21.8*

How did Cc1nn(Cc2ccc(Cl)cc2Cl)c(C)c1NC(=O)c1sc2ccccc2c1Cl do in these assays?
Cav3 T inh: -0.924; PLAP activator: 0.9

Results for O=C(c1cc2sccc2n1Cc1ccccc1)N1CCN(c2nc3ccccc3s2)CC1 ?
Cav3 T inh: -7.1*; PLAP activator: 1.2

Results for O=C(c1ccccc1)N1CCCCC(S(=O)(=O)c2ccc3ccccc3c2)C1=O (stereo not given) ?
Cav3 T inh: -1.67; PLAP activator: 1.4

How did CC1CCC(C(C)C)C(OC(=O)CSc2nnc(N)s2)C1 (stereo not given) do in these assays?
Cav3 T inh: -4.76*; PLAP activator: 0.8

Results for CC(C)C[C@H](NC(=O)OC(C)(C)C)C(=O)N/N=C/C1=Cc2ccccc2OC1C (stereo not given in full) ?
Cav3 T inh: -4.45*; PLAP activator: 1.6

How did CCN(CC)c1ccc(-c2nn3c(-c4n[nH]c5c4CCC5)nnc3s2)cc1 do in these assays?
Cav3 T inh: -1.26; M1 antag: 0.0245; PLAP activator: 1.3; M1 agonist: 0.293; Her2 expr inh: -28.8*

How did CCn1c(SCC#N)nc2c(c1=O)C1(CCCC1)Cc1ccccc1-2 do in these assays?
Cav3 T inh: -6.86*; M1 antag: 0.0116; PLAP activator: 1.6; M1 agonist: -0.543; Her2 expr inh: 108.3

How did Cn1cccc1Cc1nnc(SCC(=O)Nc2ccc(F)cc2)n1CCc1ccccc1 do in these assays?
Cav3 T inh: -7.36*; M1 antag: 0.187; PLAP activator: 1.6; M1 agonist: 2.11; Her2 expr inh: 93.8

How did Cc1cc(C)n(C(=O)C23CC4CC(CC(C4)C2)C3)n1 do in these assays?
Cav3 T inh: -5.58*; M1 antag: 0.384; PLAP activator: 1.3; M1 agonist: -0.161; Her2 expr inh: 118.0

What do the screens show for `NCCCCc1cn(CC(=O)N2CCNCC2)nn1`?
Cav3 T inh: 0.989

How did O=c1c(-c2ccc(Cl)cc2)[n+]([O-])c2ccccc2n1O do in these assays?
Cav3 T inh: -1.82; M1 antag: -0.711; PLAP activator: 1; M1 agonist: 28.3*; Her2 expr inh: 71.4

Results for Cc1nnc(SCc2nnc(-c3ccccc3Br)o2)n1-c1ccccc1 ?
Cav3 T inh: 1.14; M1 antag: -0.504; PLAP activator: 1.5; M1 agonist: -0.242; Her2 expr inh: -12.3*

What do the screens show for `O=C(COc1ccc(S(=O)(=O)N2CCOCC2)cc1)Nc1ccc(Cl)c(C(F)(F)F)c1`?
Cav3 T inh: -5.46*; M1 antag: -0.866; PLAP activator: 0.9; M1 agonist: -0.547; Her2 expr inh: 82.7

What do the screens show for `O=C(Cn1cnc2c(nnn2Cc2ccc(F)cc2)c1=O)NCc1ccco1`?
Cav3 T inh: -4.2*; M1 antag: -0.213; M1 agonist: 0.661; Her2 expr inh: 113.8

How did O=C(CSc1nnc(-c2ccccc2)c(-c2ccccc2)n1)N1CCc2ccccc21 do in these assays?
Cav3 T inh: -4.53*; PLAP activator: 1

Results for COc1ccc([N+](=O)[O-])cc1/C=N/NC(=O)/C(=C\c1cccs1)NC(=O)c1ccccc1 ?
Cav3 T inh: -1.15; PLAP activator: 0.9

How did CCOc1ccc(NC(=O)c2cccc(OC(=S)N3CCC(C)CC3)c2)cc1 do in these assays?
Cav3 T inh: -4.28*; PLAP activator: 1.1

What do the screens show for `COc1ccc(-c2nnc(NC(=O)c3ccc(S(=O)(=O)N4CCCc5ccccc54)cc3)o2)cc1`?
M1 antag: 0.0784; PLAP activator: 0.9; M1 agonist: -0.19; Her2 expr inh: 69.5

What do the screens show for `COc1ccc(C2NC(=S)NC3=C2CCc2cc(OC)ccc23)cc1` (stereo not given)?
Cav3 T inh: -1.6; PLAP activator: 1

What do the screens show for `O=S(c1ccc2ccccc2c1)c1cnns1` (stereo not given)?
Cav3 T inh: 0.814; PLAP activator: 0.9

How did CCN1C(=O)/C(=C\N2CCCc3ccccc32)SC1=S do in these assays?
Cav3 T inh: 1.18; M1 antag: 1.36; PLAP activator: 1.2; M1 agonist: -0.206; Her2 expr inh: 86.7

What do the screens show for `CCCCSc1nnc(CSc2nc3nc(C)cc(C)n3n2)o1`?
Cav3 T inh: -0.356; PLAP activator: 1.2

Results for O=C([C@@H]1CC=C[C@@H]2CCN(C3CC3)C(=O)[C@@H]21)N1CCN(c2ccccc2)CC1 ?
Cav3 T inh: 2.23

Screening results (PubChem)
